Screening data (PubChem BioAssay)
A selection: hits, their analogues and other compounds. The true share with any hit is near 6%.
D3 ag: activates the human D3 dopamine receptor; AID 652048; D3R DiscoveRx beta-arrestin cells, luminescence, 90 min; P35462; 0.58% of 410,000 active; max activation, %; in the data active = max activation above about 30%; note: 0% is about no effect
Target sequence (P35462 whole entry, looked up): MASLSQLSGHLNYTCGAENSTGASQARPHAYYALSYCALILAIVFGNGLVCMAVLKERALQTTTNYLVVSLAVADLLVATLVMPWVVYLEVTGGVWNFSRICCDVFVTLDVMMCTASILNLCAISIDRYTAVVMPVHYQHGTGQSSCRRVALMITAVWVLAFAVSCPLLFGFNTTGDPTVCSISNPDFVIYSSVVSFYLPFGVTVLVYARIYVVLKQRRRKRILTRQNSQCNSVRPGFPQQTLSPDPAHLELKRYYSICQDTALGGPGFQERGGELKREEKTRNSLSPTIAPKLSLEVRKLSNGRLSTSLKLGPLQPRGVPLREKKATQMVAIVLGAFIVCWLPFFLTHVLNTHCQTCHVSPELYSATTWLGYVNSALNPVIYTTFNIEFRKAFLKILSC
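Cells at 1500/well, incubated overnight, then treated with pinned compounds (dopamine as control) for 90 min at 37 degrees C. DiscoveRx reagent added for 30 - 60 minutes at room temperature; luminescence read.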
D1 agonist: activates the human D1 dopamine receptor; HEK293 T-REx D1 cells, calcium flux, agonist mode; activation, % at 2 µM; P21728; 1% of 360,000 active; in the data active = activation above about 30%; note: 0% is about no effect
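Agonism was scored from calcium flux recorded over 180 s (1 read/s) after pintool compound addition, following a 10-cycle baseline. Cells were inducible force-coupled HEK293 TREx D1, plated overnight at 30 C and loaded with no-wash calcium dye.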
D1 antag: blocks dopamine activation of the human D1 receptor. HEK293 TREx D1 cells, calcium flux, dopamine EC80; stronger effect = lower value. 3.2% of 360,000 active. P21728. activity change, negative = inhibition, % at 10 µM. AID 504652; in the data active = activity change below about -30%; note: % is set by controls: 0 for no effect and ±100 for the full control effect
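Using tetracycline-induced force-coupled D1 Hek293 cells and a calcium dye, signals were followed for 180 s after compound, then for 180 s after EC80 dopamine, to detect inhibitors.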
D1 PAM: potentiators of human D1 dopamine receptor; potentiation, % at 10 µM; AID 504651; HEK293 TREx D1 cells, calcium flux, dopamine EC20 potentiation; P21728; 0.036% of 360,000 active; in the data active = potentiation above about 30%; note: 0% is about no effect
D3 antag: D3 dopamine receptor (human) antagonism; D3R cells, DiscoveRx beta-arrestin luminescence, antagonist mode; stronger effect = lower value; max response, negative = inhibition, %; 2.5% of 360,000 active; AID 652054; in the data active = max response below about -50%; inconclusive = no clear call, values can overlap the other calls; note: % is set by controls: 0 for no effect and ±100 for the full control effect
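Cells plated overnight at 1500 cells/well, then exposed to library compounds with dopamine controls for 90 minutes at 37 degrees C. DiscoveRx reagent added for 30–60 minutes at room temperature; luminescence read, quantitative HTS format.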
Active calls of the source: *; ? = inconclusive; . = no result given.

SMILES	D3 ag	D1 agonist	D1 antag	D1 PAM	D3 antag
COc1ccc(OC)c(CN(CCN2CCOCC2)C(=O)Nc2ccccc2)c1	-2.9	1.2	7.1	2.5	-21.0
Cc1nc2cccnc2n1-c1cccc(C(=O)N2CCN(c3cccc(Cl)c3)CC2)c1	1.8	5.3	-32.2*	-3.7	.
CCc1nc2ccc(C(=O)NCC3CCCCC3)cn2c1N(C)Cc1nccs1	-0.9	.	.	.	5.2
COC(=O)c1cn(NC(=O)/C=C/c2ccc(OC)c(OC)c2)c(=O)c2ccccc12	2.9	0.1	-73.8*	-11.3	16.3
Cc1cccc(NC(c2cccc(Cl)c2)c2ccc3cccnc3c2O)n1 (stereo not drawn)	20.9	2.8	0.8	-1.8	.
Cc1ccccc1C(=O)c1cccn1CC(=O)NCCCN1CC(C)CC(C)C1 (stereo not drawn)	-14.4	4.8	14.9	-4.1	1.7
CC1(C(=O)Nc2ccc(Cl)c(Cl)c2)CCN1C(=O)CC(c1ccccc1)c1ccccc1 (stereo not drawn)	-8.0	.	.	.	-19.1
CN1CCCC(CC2Oc3ccccc3Sc3ccccc32)C1 (stereo not drawn)	-38.9	48.6*	-74.2*	-11.6	-84.4*
O=C(CNC(=O)c1cccc(Br)c1)N/N=C/c1cccs1	-11.7	0.6	21.1	-3.1	-12.6
CC(NCCCOc1cccc2ccccc12)c1ccccc1 (stereo not drawn)	-0.5	38.9*	1.0	2.2	-15.7
COc1cc2c(cc1OC)CN(CCC(=O)c1ccc(Br)cc1)CC2	-18.3	3.7	-10.3	-6.7	-52.9*
O=C(CSc1nc(-c2ccccc2)ns1)N1CCOCC1	1.7	4.3	14.8	1.4	2.0
COc1ccc(-n2c(NCCN(C)C)nc3sc4c(c3c2=O)CCCCC4)cc1	-7.2	56.0*	2.0	-4.3	-21.6
c1ccc2c(OCCCCN3CCOCC3)cccc2c1	-11.6	2.2	0.8	-0.5	-59.7*
c1ccc(-c2cn(-c3ccccc3)c3[n+]2CCS3)cc1	-20.0	6.4	23.4	-2.0	-10.5
Cc1cccc(NC(=O)CCN2CCCCC2)c1	-3.2	0.3	-4.6	-3.0	17.1
CCN(CC)c1cc(C)c2cc(NC(=O)/C=C/c3cc(OC)c(OC)c(OC)c3)ccc2n1	-12.6	0.4	-11.4	-0.4	.
CCN1CCN(S(=O)(=O)c2ccc(OC)c(NC(=O)c3ccccc3)c2)CC1	-21.8	2.8	-48.1*	0.2	0.9
COc1cc(C(=O)NCCC2=CCCCC2)cc(OC)c1OC	-8.5	0.4	20.4	-4.9	-61.8*
Cc1cccc(N2CCN(CCNC(=O)c3cc4c(s3)CS(=O)(=O)C4)CC2)c1C	86.1*	5.3	-0.8	-2.3	5.6
O=c1cc(N2CCN(c3ccc(F)cc3)CC2)[nH]c(=O)n1-c1ccc(Br)cc1	-0.1	0.7	-40.3*	-0.9	.
O=C(NC1CC2CCCC(C1)N2Cc1ccc(F)cc1)c1ccc(F)cc1 (stereo not drawn)	-22.0	4.3	-68.5*	-8.6	-108.1*
Cc1cc(C)c(S(=O)(=O)NCCC2CCCN2C)c(C)c1 (stereo not drawn)	-0.4	6.1	-30.5*	-10.2	-11.9
CC(C)(C)c1ccc(/C=N/NC(=O)C2CCCC2)cc1	-5.3	1.8	-46.7*	-6.4	?
CCN1CCN(c2oc(/C=C/c3ccc(OC)c(OC)c3)nc2C#N)CC1	-9.5	0.1	8.2	-0.3	.
SMILES	D3 ag	D1 agonist	D1 antag	D1 PAM	D3 antag
CC(C)(Oc1ccc(-c2ccco2)cc1)C(=O)O	.	4.1	-45.7*	5.3	.
CC(NCCCSc1ccccc1)C(O)c1ccc(O)cc1 (stereo not drawn)	-14.2	.	.	.	-61.6*
COc1ccc(CCC(=O)OC(C)C(=O)c2ccc(C)cc2)cc1 (stereo not drawn)	4.2	9.7	-36.0*	-6.0	-19.0
CS(=O)(=O)N1CCC(C(=O)Nc2ccc(Cl)c(Cl)c2)CC1	-7.8	19.8	-59.0*	-4.8	-11.9
COc1ccc(Cl)cc1NC(=O)Cn1ccn(Cc2ccc(C)cc2)c(=O)c1=O	-8.5	1.2	-15.9	-4.5	.
COc1ccc(-c2csc(N3CCN(c4cc(C)nc5ccccc45)CC3)n2)cc1OC	31.6*	-0.3	7.5	-1.2	76.3
O=C(COc1ccc(Cl)cc1)Nc1ncc([N+](=O)[O-])s1	3.0	27.7	-31.6*	-4.4	-6.6
Cc1cccc(OCC(O)Cn2c(=N)n(Cc3ccccc3)c3ccccc32)c1 (stereo not drawn)	3.9	67.5*	-3.1	-3.5	0.0
CCOC(=O)c1cncc(C#CCOC(=O)Nc2ccc(OC(F)(F)F)cc2)c1	4.1	26.5	-33.8*	-7.9	3.3
CCn1cc([N+](=O)[O-])c(C(=O)N2N=C(c3ccc(Cl)c(Cl)c3)CC2c2ccccc2O)n1 (stereo not drawn)	14.8	9.0	13.8	-0.8	17.3
Cc1ccc(NC(=S)NCC23C=CC(O2)C2C(=O)N(c4ccc(C)cc4)C(=O)C23)cc1 (stereo not drawn)	2.0	-0.1	-16.8	1.4	12.3
COc1ccc(C(=O)N2CCC(C(=O)Nc3ccc(Cl)cc3)CC2)cc1	-5.2	16.2	-41.7*	-3.2	.
COc1ccc(N(C(=O)COc2ccccc2OC)S(=O)(=O)c2ccc(Cl)cc2)cc1	-8.6	0.2	-15.8	-1.6	.
Cc1ccc(C(=O)NC(=S)Nc2ccc(CN3CCCCC3)cc2)c(C)c1	-12.9	12.1	-42.3*	-11.1	-26.9
CCOC(=O)c1sc(N(Cc2ccccc2)C(=O)CCl)nc1C	11.6	7.8	-1.5	-3.5	-7.1
O=C(Nc1ccc2nc(SCC(=O)N3CCOCC3)sc2c1)c1ccc(Br)cc1	4.0	7.2	-13.5	-1.6	.
CC12CCC(C1)C(C)(C)C2=O (stereo not drawn)	-4.7	.	.	.	.
Cc1cc(C)c(NC(=O)C2CCCN2CCO)c(C)c1 (stereo not drawn)	1.0	1.2	13.3	-1.8	-8.4
Clc1cccc(N2CCN(c3nc4ccccc4c4nc(-c5cccnc5)nn34)CC2)c1	-6.0	1.0	14.0	-4.7	.
CC(=O)O[C@@]12CO[C@@H]1C[C@H](O)[C@@]1(C)C(=O)[C@H](O)C3=C(C)[C@@H](OC(=O)[C@H](O)[C@@H](NC(=O)OC(C)(C)C)c4ccccc4)C[C@@](O)([C@@H](OC(=O)c4ccccc4)[C@H]21)C3(C)C	-3.2	.	.	.	.
CCOc1ccc(CCNC(=O)COC(=O)c2ccc(C)s2)cc1OCC	3.4	0.7	2.3	9.7	10.6
Cc1cc(-c2ccccc2)n2nc(-c3cccc(Br)c3)cc2n1	0.5	6.4	-18.4	2.6	.
c1ccc2c(c1)OC(CCCN1CCCCC1)c1ccccc1S2 (stereo not drawn)	-1.6	13.7	-85.0*	-6.8	-4.4
Cc1ccccc1C(=O)NC1CC2CCC(C1)N2Cc1ccccc1 (stereo not drawn)	-17.4	-0.2	-24.0	-8.7	-85.8*
O=C(Cn1ncc2c(Cl)cccc21)NCc1cccc(Br)c1	-16.3	9.4	-30.2*	-4.8	.
CCC(C)Nc1nc(Cl)nc(N(C#N)CN2C(=O)c3ccccc3S2(=O)=O)n1 (stereo not drawn)	-2.5	3.1	-21.8	-0.9	-70.9*
Cc1ccccc1OCCN1CCCC1	-13.3	3.7	-1.9	-4.0	?
C=CCNc1nc(NCc2ccccc2)c(C#N)c2c1CN(C)CC2	-5.7	17.1	-13.0	-2.7	-66.2*
